Source: PubChem
The full list was thinned out, with hits kept by preference.
AMA1-RON2 inh: qHTS for Inhibitors of AMA1-RON; Towards Development of Antimalarial Drug Lead: Primary Screen. Plasmodium falciparum AMA1 (3D7) - RON2 peptide interaction. Potency, µM (series often up to 58.2 µM), for the others: at the highest dose activity change, negative = inhibition, usual class: inhibitors. AlphaScreen AMA1-biotinylated RON2 peptide binding. 0.2% of 360,000 active; active = well fitted inhibition curve with a large enough effect; inconclusive = small, poorly fitted or top-dose-only effect; inactive = no such curve, though single readings can be large or run the other way;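 note: potency is the fitted concentration of half-maximal effect; 0% = vehicle wells and -100% = peptide control; nearly all actives have a fitted effect of over 45% in size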
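AMA1 (3D7) with his tag at 25 nM final met compounds first, then biotinylated RON2 peptide at 25 nM; detection used donor plus acceptor beads, 10 µg/mL apiece, read by AlphaScreen after 30 min at room temperature.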
Lassa entry inh: qHTS for Inhibitors of binding or entry into cells for Lassa Virus; Lassa virus pseudotype entry inhibition, cell reporter; Potency, µM (series often up to 37.9 µM), for the others: at the top dose activity change, negative = inhibition, hits mostly inhibitors; 1.2% of 300,000 active; AID 540256, 2011; calls by dose curve; tested in HEK293 cells; note: potency is the fitted concentration of half-maximal effect; % is set by controls: 0 for no effect and ±100 for the full control effect; nearly all actives have a fitted effect of over 50% in size
Shiga toxin inh: A qHTS for Small Molecule Inhibitors of Shiga Toxin; Vero cells, Shiga toxin protein synthesis inhibition reporter; inhibition, % at 38.7 µM; 9.2% of 290,000 active; in the data active = inhibition mostly above about 28%, no sharp cut-off; inactive = mostly below about 43%; note: 0% is about no effect
Marburg entry inh: qHTS for inhibitors of binding or entry into cells for Marburg Virus; Marburg virus pseudotyped entry inhibition, cell reporter; Potency, µM (titrated, usually from 37.8 µM), without a hit: at the highest dose activity change, negative = inhibition, hits mostly inhibitors; AID 540276, 2011; 1.8% of 300,000 active; calls by dose curve; tested in HEK293 cells; note: potency is the fitted concentration of half-maximal effect; % is set by controls: 0 for no effect and ±100 for the full control effect
Cycloheximide cs: Cycloheximide Counterscreen for Small Molecule Inhibitors of Shiga Toxin; cell reporter, cycloheximide protein synthesis inhibition counterscreen; max response, %; 12% of 300,000 active; AID 2314, 2010; in the data active = max response mostly above about 13%, no sharp cut-off; inactive = mostly below about 14%; note: read at 38.3 µM for the half of the compounds with a filed dose; 0% is about no effect
* hit, by the source's call; ? = inconclusive; . = no result given; [ ] = remark or other dose.

SMILES | AMA1-RON2 inh | Lassa entry inh | Shiga toxin inh | Marburg entry inh | Cycloheximide cs
O=C(Nc1ccccc1)OCCN1CCN(Cc2ccccc2)CCC1=O | 0% | -10% | -11 | 33% | 5
C[C@]12C=CC(=O)C=C1CCC1C2=CC[C@]2(C)[C@@H](C(=O)CN3CCN(c4cc(N5CCCC5)nc(N5CCCC5)n4)CC3)CC[C@@H]12 (stereo not given in full) | . | . | . | 5.6µM* | .
CCOc1ccc2noc3c2c1C(=O)c1ccccc1-3 | 14% | . | 27 | . | 15
Cc1ccc(S(=O)(=O)N(C)C)cc1NC(=S)Nc1cccc2ccccc12 | 57% | 16%[46.1 µM] | 13 | -1%[46.1 µM] | -2
O=C(CCNS(=O)(=O)c1ccccc1)NNC(=O)COc1ccccc1F | 92% | . | . | . | .
Cc1ccc(Cn2c(C)c(CNCc3ccccc3F)c(C(=O)O)c2C)cc1 | . | 0%[46.1 µM] | . | 14%[46.1 µM] | .
CCc1ccc(OCC(=O)N(Cc2ccc(C)cc2)Cc2ccco2)cc1 | . | -2%[46.1 µM] | . | -2%[46.1 µM] | .
O=C(CS(=O)(=O)c1ccccc1)Nc1nc2ccccc2s1 | 50% | . | 23 | . | 25*
COc1ccc(-n2ncc3c2CC(C)(C)CC3NC(=O)c2cnc(C)cn2)cc1 (stereo not given) | -13% | . | -3 | . | 11
O=C(COC(=O)c1cc(Cl)cc(Cl)c1)NCc1ccco1 | -11% | . | . | . | .
COc1ccc(NC(=O)/C(Cl)=C(/Cl)S(=O)Cc2ccccc2)cn1 (stereo not given) | 1% | 1.6µM* | 24 | ? | 48*
CCc1ccc2nc(NC(=O)Cn3cnc4ccccc4c3=O)sc2c1 | -3% | . | 53* | . | 29*
CCOc1cc(/C=C/C(=O)Nc2ccc(C(=O)NCCN(CC)CC)cc2)ccc1OCC(C)C | -6% | ? | -3 | 18µM* | 6
COc1nc(-c2ccccc2)ccc1-c1noc(-c2cccs2)n1 | 2% | -6% | . | -18% | .
Cc1ccc2[nH]c3c(c2c1)CCC3=O | -9% | -14% | 16 | 1% | 10
COc1ccc(NC(=O)Nc2ccc(OC)cc2)cc1 | -8% | 18% | 67* | 5% | 22*
Cc1[nH]c(=O)n(C(C)C)c(=O)c1Br | 0% | 0%[46.1 µM] | . | 12%[46.1 µM] | .
O=C(Nc1cc2c(cc1Br)OCCCO2)c1cccnc1 | 3% | 17% | 84* | ? | 38*
CCOC(=O)CSc1nnc(NC(=O)CCc2ccccc2)s1 | 4% | . | 2 | . | -1
CCN(CC(=O)Nc1ccc2c(c1)OCO2)Cc1nc2ccccc2c(=O)[nH]1 | 126% | -9% | -12 | -6%[46.1 µM] | 11
O=C(NCCc1ccccc1)C(=Cc1ccc(C(=O)O)cc1)C(=O)NCCc1ccccc1 | -6% | 5% | 26 | ? | -2
O=C(N/N=C1\CCS(=O)(=O)c2ccc(F)cc21)c1ccc(O)cc1 | -6% | . | 18 | . | 23
Cc1cc2c(cc1C)N(CC(=O)N1CCCC1)C(=O)CC(c1ccccc1)=N2 | 5% | ? | 56* | -4% | 33*
CN(C(=S)Nc1ccc(Oc2ccccc2)cc1)c1ccc(O)cc1 | -8% | 6% | 17 | ? | 15
COC(=O)c1sccc1-c1ccc(C(=O)Nc2cccnc2)o1 | -5% | 0% | 127* | ? | 39*
SMILES | AMA1-RON2 inh | Lassa entry inh | Shiga toxin inh | Marburg entry inh | Cycloheximide cs
O=C(Nc1nnc(C2CCCO2)s1)c1ccc(Br)cc1 (stereo not given) | 1% | ? | 26 | 20% | 20*
CCN(CC)CCNC(=O)C(=O)Nc1ccc2c(c1)N(S(=O)(=O)c1cccs1)CCC2 | 4% | -22% | . | ? | .
Cc1nn(-c2nc3ccccc3s2)c(N)c1-c1ccccc1 | -1% | -10% | 91* | 0% | 72*
COc1ccc(N2C(=O)CSC2c2ccccc2)cc1 (stereo not given) | -6% | -14%[46.1 µM] | -4 | -17%[46.1 µM] | 12
Nc1ccc(N)c(C(=O)O)c1 | 8.9µM* | . | -6 | . | -9
CCOC(=O)Cc1c(C)nc2c(-c3ccc(Cl)cc3)cnn2c1C | 79% | 23% | 49* | 9%[46.1 µM] | 18
CCOc1ccc(-n2c(=O)c3c(C)c(C)sc3n(CC(=O)c3ccccc3)c2=O)cc1 | . | ? | . | 12%[46.1 µM] | .
Cc1ccc(CCNC(=O)c2cc(S(=O)(=O)N3CCCC3)cn2C)cc1 | 8% | . | -2 | . | -1
CCCNC(=O)c1cc(-c2ccc3c(c2)OCO3)on1 | -22% | ? | 86* | ? | 31*
Cc1cccnc1NC(=O)COc1ccc2oc3c(c2c1)CCCC3 | -2% | ? | 28* | 11% | 29*
O=C(Nc1nccs1)c1ccc2c(c1)OCO2 | -3% | -12%[46.1 µM] | 65* | ? | 20*
COc1ccc(CN=C2NN=C(c3ccc(Cl)cc3)CS2)cc1 | 2% | 2% | 52* | 23%[46.1 µM] | 21*
C(/C=C/c1ccco1)=N/N1CCN(c2ccccc2)CC1 | ? | ? | 106* | -27% | 34*
O=S(=O)(NCC(O)c1ccccc1)c1ccc(-c2ccccn2)s1 (stereo not given) | 16% | ? | -5 | -1%[46.1 µM] | -3
CCOc1ccc2nc(N3CCCC(C(=O)NCCc4ccc(Cl)cc4)C3)sc2c1 (stereo not given) | . | . | . | 14%[46.1 µM] | .
CC(=O)NCCC(=O)Nc1sc2c(c1-c1nc3ccccc3[nH]1)CCCC2 | 40% | -17% | 9 | -6% | 11
COc1cccc(N=Nc2c(C)[nH]n(-c3ccccc3)c2=O)c1 | ? | . | . | . | 2
CCOC(=O)c1c(C)[nH]c(C)c1C(=O)COC(=O)/C=C/c1ccc(OC(F)F)cc1 | -10% | 11µM* | -1 | ? | 5
O=C(COC(=O)C1CC(=O)N(Cc2ccco2)C1)c1ccc(OC(=O)c2ccco2)cc1 (stereo not given) | -9% | 9% | 26 | ? | 10*
O=C(CNS(=O)(=O)c1cccs1)N1CCc2ccccc2C1 | 0% | 3% | 55* | ? | 48*
O=C(OCC(=O)N1CCOCC1)c1ccccc1Br | 77% | 18%[46.1 µM] | 47* | ? | 39*
COC(=O)[C@@H]1[C@@H](C#N)C2(c3ccccc3-c3ccccc32)N(c2ccc(Cl)cc2)N1C#N | ? | ? | 47* | ? | 12*
Cc1ccccc1C1c2[nH]c3ccccc3c2CCN1C(=O)c1ccc(=O)n(C)n1 (stereo not given) | 0% | ? | 9 | ? | -2
COc1ccccc1N/N=C/c1ccc2c(c1)OCO2 | -8% | 20% | 45 | -16% | 39*
COc1cc(OC)cc(C(=O)NC2CC3CCC(C2)N3C)c1 (stereo not given) | -2% | . | . | . | .
